Outcome and AC50 data for 15 compounds are collected here from PubChem BioAssay (EPA / NIEHS).

What is called AC50 is the concentration giving half of the maximal activity seen.

Read-out in test [1]: X-box binding protein 1 (XBP1), XBP1 (gene 7494)
In words: LTEA_HepaRG_XBP1: Life Technologies and Expression Analysis (LTEA) Assay for X-box binding protein 1 (XBP1) using HepaRG (AID 2283540; active = hit-call score of the fitted dose curve at least 0.9, where 1 is the maximum; inactive = score below 0.9). Particulars: mRNA level, 48 h; actives raise or lower the signal. In outline:
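XBP1 transcript by qRT-PCR (housekeeping-normalized: ACTB, GAPDH, POLR2A) after 48 h chemical treatment of HepaRG cells, 8-point half-log series topping at 100 uM, vehicle 0.5% DMSO. Gain and loss of signal fitted relative to DMSO.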

Test [2] in a line: LTEA_HepaRG_LDH_cytotoxicity: Cytotoxicity Assessment in the Life Technologies and Expression Analysis (LTEA) Assay (AID 2283563).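 For AC50: LDH activity released into spent culture medium as a marker of cell death.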 The gist of the method: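 LDH release into culture medium read after 48 h chemical treatment of HepaRG cells. Duplicate wells, eight-point half-log series topping at 100 uM, 0.5% DMSO vehicle and baseline.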
Test [3] can be described thus: ATG_XTT_Cytotoxicity: Cytotoxicity Assessment in the Attagene TRANS-FACTORIAL HepG2 Assay (AID 2283584). The gist of the method: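 Viability endpoint from XTT after 24 h chemical exposure of reporter-transfected human HepG2 liver cells; signal loss fitted relative to DMSO negative control.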
Test [4] is described as follows: TOX21_p53_BLA_p2_viability: Viability Assessment in the Tox21 HCT-116 p53 Agonism Beta-lactamase Assay, Phase 2 (AID 2283591).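 Note: compound exposure lasted 16 h at 37 °C; actives lower the ATP signal meaning cytotoxicity.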 The gist of the method: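 HCT116 p53-bla cells, 4000/well, dosed after 5 h plating (217-fold dilution of DMSO stocks) and incubated 16 h at 37C. Viability taken as cellular ATP by CellTiter-Glo luminescence after 30 min RT; signal loss marks cytotoxicity.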

In test [5] the target is Cellular tumor antigen p53 (Homo sapiens) (UniProt P04637). In words: TOX21_p53_BLA_p2_ratio: Tox21 HCT-116 p53 Agonism Beta-lactamase Assay, Ratio, Phase 2 (AID 2283592). In outline:
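Read-out is the blue/green (460/530 nm, 405 nm excitation) ratio after 2 h CCF4-AM loading, fitted as gain versus DMSO. Compounds, pinned at 217-fold dilution from DMSO stocks, stayed 16 h on HCT-116 beta-lactamase reporter cells seeded 5 h earlier.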

Test [6] has the same target. Description: TOX21_p53_BLA_p3_ratio: Tox21 HCT-116 p53 Agonism Beta-lactamase Assay, Ratio, Phase 3 (AID 2283596). In outline:
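Cells were seeded at 4000/well, rested 5 h at 37C, then dosed with DMSO compound solutions (217-fold dilution) for 16 h. CCF4-AM substrate was loaded for 2 h at room temperature, and the 460/530 nm emission ratio was fitted for gain of signal versus DMSO.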

A short description of test [7]: TOX21_p53_BLA_p4_viability: Viability Assessment in the Tox21 HCT-116 p53 Agonism Beta-lactamase Assay, Phase 4 (AID 2283597).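 Note: hits lower the luminescence signal meaning cytotoxicity.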 The gist of the method: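 Cytotoxicity as reduced cellular ATP (CellTiter-Glo luminescence, 30 min room temperature), measured in the same wells following the CCF4 FRET p53 reading. Human HCT-116 cells received compounds in DMSO (217-fold dilution) for 16 h.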

The target of test [8] is Cellular tumor antigen p53 (Homo sapiens) (UniProt P04637). In words: TOX21_p53_BLA_p5_ratio: Tox21 HCT-116 p53 Agonism Beta-lactamase Assay, Ratio, Phase 5 (AID 2283599). The gist of the method:
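HCT-116 p53-bla cells (4000/well) plated 5 h, dosed with compound (217-fold DMSO dilution) for 16 h at 37 C; CCF4-AM substrate 2 h at room temperature. Activity is the 460/530 nm emission ratio (405 nm excitation), fitted in gain-of-signal direction versus DMSO.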

Test [9] in a line: TOX21_p53_BLA_p3_viability: Viability Assessment in the Tox21 HCT-116 p53 Agonism Beta-lactamase Assay, Phase 3 (AID 2283593).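 Note: cells exposed to compound for 16 h before reading.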 The gist of the method: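 HCT116 cells, 4000/well, dosed 5 h after plating by pin transfer (217-fold dilution from DMSO stock) and incubated 16 h at 37C, 5% CO2. Viability read as ATP luminescence with CellTiter-Glo after 30 min at room temperature.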

Each structure is given as a SMILES string. Records with an inconclusive call do not appear. A structure can be active in one record and inactive in another. The source made the active and inactive calls. Rule for the calls, unless noted: active = hit-call score of the fitted dose curve at least 0.9, where 1 is the maximum; inconclusive = response in the unintended direction; inactive = score below 0.9.

Cellular tumor antigen p53 (Homo sapiens), sequence (P04637 whole entry, looked up): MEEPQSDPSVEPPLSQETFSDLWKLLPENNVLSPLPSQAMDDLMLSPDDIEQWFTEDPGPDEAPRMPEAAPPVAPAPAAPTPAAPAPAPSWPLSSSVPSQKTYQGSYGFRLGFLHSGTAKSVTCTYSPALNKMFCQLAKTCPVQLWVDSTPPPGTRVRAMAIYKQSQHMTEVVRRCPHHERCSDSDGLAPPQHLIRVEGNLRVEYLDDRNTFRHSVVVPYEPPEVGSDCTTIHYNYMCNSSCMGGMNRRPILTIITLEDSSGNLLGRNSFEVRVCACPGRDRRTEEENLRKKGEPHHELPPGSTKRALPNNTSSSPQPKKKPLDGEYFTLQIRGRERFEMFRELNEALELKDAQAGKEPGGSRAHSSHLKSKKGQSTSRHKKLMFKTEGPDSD

With `CSC(=O)c1c(C(F)F)nc(C(F)(F)F)c(C(=O)SC)c1CC(C)C`, the call in test [1], in [3], in test [4], in [5], in test [6] and in [7] was inactive. Also, the outcome in test [8] was inactive. For the same compound, the AC50 in test [2] was 78.7 µM (active).

For the compound `N#Cc1c[nH]cc1-c1cccc2c1OC(F)(F)O2`, the compound was classed as inactive in test [1], in [2], in [3], in [4], in [9] and in test [7]. Besides, the AC50 is 7.61 µM (active) in [5], 8.51 µM (active) in [6] and 5.39 µM (active) in test [8].

On to `COP(=S)(OC)Oc1ccc([N+](=O)[O-])c(C)c1`, for which the call in test [1], in test [2], in test [3], in test [4], in test [5] and in test [9] was inactive. For the same compound, the outcome in [6], in [7] and in test [8] was inactive.

On to `Cc1ccc(N=CN(C)C=Nc2ccc(C)cc2C)c(C)c1`, for which the result in test [1], in test [2], in test [4], in test [5], in [9] and in [6] was inactive. Besides, the call in [7] and in [8] was inactive.

In the case of `Cc1c(COC(=O)[C@@H]2[C@H](/C=C(\Cl)C(F)(F)F)C2(C)C)cccc1-c1ccccc1`, the compound was classed as inactive in test [1], in test [2], in test [4], in [5], in test [9] and in test [6]. Moreover, the call in test [7] and in test [8] was inactive. Further, the AC50 in [9] is 25.8 µM (active).

In the case of `CO/N=C(/C1=NOCCO1)c1ccccc1Oc1ncnc(Oc2ccccc2Cl)c1F`, the result in test [1], in test [4], in [9], in [6], in [7] and in test [8] was inactive. Moreover, the AC50 in [2] is 33 µM (active); in test [5], 3.05 µM (active).

As to `Cc1nc(N(C)C)nc(OC(=O)N(C)C)c1C`, the outcome in test [1] and in [2] was inactive.

As for `C=C(C)CN(CC)c1c([N+](=O)[O-])cc(C(F)(F)F)cc1[N+](=O)[O-]`, the call in test [1], in [2], in test [3], in test [4], in test [5] and in [9] was inactive. The result in [6] and in test [8] was inactive.

In the case of `CC(C)N1C(=O)N(c2ccccc2)CSC1=NC(C)(C)C`, the outcome in test [1], in test [5], in [9], in test [6] and in [8] was inactive. Further, the AC50 in test [2] was 84.1 µM (active); in test [4] it was 84.6 µM (active); in test [7], 71.3 µM (active).

On to `CC(C)Oc1cccc(NC(=O)c2ccccc2C(F)(F)F)c1`, for which the outcome in test [1], in test [2], in test [4], in test [5], in [9] and in [6] was inactive. Moreover, the outcome in test [7] and in test [8] was inactive.

On to `CCNC(=O)NC(=O)C(C#N)=NOC`, for which the compound was called inactive in test [1] and in test [2].

For the compound `CC1(C)C(C=C(Cl)Cl)C1C(=O)OC(C#N)c1cccc(Oc2ccccc2)c1` (stereo not given), the outcome in test [1], in [2], in test [3], in test [4], in [5] and in test [9] was inactive. In addition, the result in test [6], in [7] and in test [8] was inactive.

Regarding `CC(C)NC(=O)N1CC(=O)N(c2cc(Cl)cc(Cl)c2)C1=O`, the AC50 in test [1] was 14.8 µM (active). The call in test [2], in test [3], in [4], in test [5], in test [9] and in [6] was inactive. Moreover, the compound was called inactive in test [7] and in [8].

Take `CC(C)(C)C(=O)C(Oc1ccc(Cl)cc1)n1cncn1` (stereo not given): the compound was classed as inactive in test [1], in test [2], in [4], in test [5], in [9] and in test [6]. Moreover, the compound was classed as inactive in [7]. Moreover, in [8], the AC50 was 86 µM (active).

`COP(=S)(OC)SCn1nnc2ccccc2c1=O`: the call in test [1], in test [2], in test [3], in test [4], in [5] and in test [9] was inactive. Further, the outcome in [6], in [7] and in test [8] was inactive. The AC50 in test [5] was 73.9 µM (active).
